Results on 28 compounds are retold here after PubChem BioAssay (EPA / NIEHS).

Molecules are shown by their SMILES. Records with an inconclusive call do not appear. The source made the active and inactive calls. The calls were made as follows: active = hit-call score of the fitted dose curve at least 0.9, where 1 is the maximum; inconclusive = response in the unintended direction; inactive = score below 0.9.

Assay [1] can be described thus: ATG_XTT_Cytotoxicity: Cytotoxicity Assessment in the Attagene TRANS-FACTORIAL HepG2 Assay (AID 2283584).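 As to AC50: cells exposed to compound for 24 h before reading; active means loss of viability signal versus DMSO baseline.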 The method in brief: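 HepG2 human liver cells, transiently transfected with multiple GAL4-UAS reporter units, were dosed and read at 24 h by XTT as cell number. Loss of signal was fitted relative to DMSO negative control baseline.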
Assay [2] concerns the target Cellular tumor antigen p53 (Homo sapiens) (UniProt P04637). The experiment in a line: TOX21_p53_BLA_p2_ratio: Tox21 HCT-116 p53 Agonism Beta-lactamase Assay, Ratio, Phase 2 (AID 2283592). The method in brief: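 HCT116 cells carrying a p53-responsive beta-lactamase reporter were plated, incubated 5 h at 37C, then dosed with compounds in DMSO (217-fold dilution) for 16 h. CCF4-AM substrate was added for 2 h at room temperature; the 460/530 nm emission ratio gave gain-of-signal activity relative to DMSO.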

For assay [3] the target is unchanged. The experiment in a line: TOX21_p53_BLA_p3_ratio: Tox21 HCT-116 p53 Agonism Beta-lactamase Assay, Ratio, Phase 3 (AID 2283596). The method in brief:
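HCT116 p53-bla cells (4000/well) given compound in DMSO (217-fold dilution) after 5 h, incubated 16 h at 37C. CCF4-AM substrate 2 h at room temperature; 460/530 nm emission ratio, gain fitted against DMSO.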

Assay [4] shares this target. The experiment in a line: TOX21_p53_BLA_p5_ratio: Tox21 HCT-116 p53 Agonism Beta-lactamase Assay, Ratio, Phase 5 (AID 2283599). In outline:
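HCT-116 p53-bla cells (4000/well) plated 5 h, dosed with compound (217-fold DMSO dilution) for 16 h at 37 C; CCF4-AM substrate 2 h at room temperature. Activity is the 460/530 nm emission ratio (405 nm excitation), fitted in gain-of-signal direction versus DMSO.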

Assay [5] is described as follows: TOX21_p53_BLA_p5_viability: Viability Assessment in the Tox21 HCT-116 p53 Agonism Beta-lactamase Assay, Phase 5 (AID 2283600). The method in brief:
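Cells were plated at 4000/well, rested 5 h at 37C, then given compounds in DMSO (217-fold dilution) for 16 h at 37C, 5% CO2. Following the CCF4-AM beta-lactamase read, CellTiter-Glo was added and luminescence was read after 30 min at room temperature.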

The target in assay [6] is Cellular tumor antigen p53 (Homo sapiens) (UniProt P04637). The experiment in a line: TOX21_p53_BLA_p4_ratio: Tox21 HCT-116 p53 Agonism Beta-lactamase Assay, Ratio, Phase 4 (AID 2283601). The method in brief:
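HCT-116 p53 beta-lactamase reporter cells (4000/well) preincubated 5 h, then compound (217-fold dilution of DMSO stock) for 16 h at 37C. CCF4-AM substrate added 2 h at room temperature; 460/530 nm emission ratio fitted upward versus DMSO.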

A short description of assay [7]: TOX21_p53_BLA_p3_viability: Viability Assessment in the Tox21 HCT-116 p53 Agonism Beta-lactamase Assay, Phase 3 (AID 2283593).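 Also: cells exposed to compound for 16 h before reading.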 In outline:
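HCT116 cells, 4000/well, dosed 5 h after plating by pin transfer (217-fold dilution from DMSO stock) and incubated 16 h at 37C, 5% CO2. Viability read as ATP luminescence with CellTiter-Glo after 30 min at room temperature.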

The nature of assay [8]: TOX21_p53_BLA_p4_viability: Viability Assessment in the Tox21 HCT-116 p53 Agonism Beta-lactamase Assay, Phase 4 (AID 2283597).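 Also: hits lower the luminescence signal meaning cytotoxicity.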 In outline: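 HCT116 p53-bla cells (4000/well) rested 5 h at 37C, then received compounds in DMSO (217-fold dilution) for 16 h at 37C, 5% CO2. CellTiter-Glo was added after the CCF4-AM read, and luminescence was read after 30 min at room temperature.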

Assay [9] in a line: TOX21_p53_BLA_p2_viability: Viability Assessment in the Tox21 HCT-116 p53 Agonism Beta-lactamase Assay, Phase 2 (AID 2283591).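 Also: compound exposure lasted 16 h at 37 °C; actives lower the ATP signal meaning cytotoxicity.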 In outline:
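HCT116 p53-bla cells, 4000/well, dosed after 5 h plating (217-fold dilution of DMSO stocks) and incubated 16 h at 37C. Viability taken as cellular ATP by CellTiter-Glo luminescence after 30 min RT; signal loss marks cytotoxicity.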

Cellular tumor antigen p53 (Homo sapiens), sequence (P04637 whole entry, looked up): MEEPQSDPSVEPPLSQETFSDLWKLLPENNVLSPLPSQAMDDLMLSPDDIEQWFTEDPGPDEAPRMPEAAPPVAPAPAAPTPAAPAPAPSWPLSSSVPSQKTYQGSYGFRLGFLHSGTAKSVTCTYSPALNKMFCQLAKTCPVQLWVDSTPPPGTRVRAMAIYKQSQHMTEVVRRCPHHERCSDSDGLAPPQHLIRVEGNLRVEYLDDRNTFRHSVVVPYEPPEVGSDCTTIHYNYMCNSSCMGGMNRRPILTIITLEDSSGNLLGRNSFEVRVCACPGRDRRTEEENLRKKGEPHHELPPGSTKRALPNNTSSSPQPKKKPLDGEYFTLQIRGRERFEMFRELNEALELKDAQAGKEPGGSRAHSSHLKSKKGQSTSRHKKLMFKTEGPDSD

As for `CS(=O)(=O)c1ccc(C(=O)C2C(=O)CCCC2=O)c(Cl)c1COCC(F)(F)F`, the compound was classed as inactive in assay [1], in assay [2], in assay [3], in [4], in [5] and in assay [6].

As to `Nc1ccc(-c2ccccc2)cc1`, the call in [1], in [2], in assay [7], in assay [3], in assay [8] and in assay [4] was inactive. Besides, the call in [5] and in [6] was inactive.

On to `N#CCC#N`, for which the result in assay [1], in assay [9], in assay [3], in [4], in assay [5] and in [6] was inactive.

Turning to `CN(N=O)C(N)=O`, the call in [1], in assay [2], in assay [7], in assay [3], in [4] and in assay [6] was inactive.

In the case of `O=C1C[C@@H]2OCC=C3CN4CC[C@]56c7ccccc7N1[C@H]5[C@H]2[C@H]3C[C@H]46`, the compound was classed as inactive in assay [1], in assay [2], in assay [7], in assay [3], in assay [8] and in assay [4]. The outcome in assay [5] and in [6] was inactive.

`O=CCCl`: the compound was classed as inactive in [1], in assay [2], in assay [7], in [3], in assay [4] and in assay [6].

As to `O=C(CBr)c1ccc(O)cc1`, the compound was classed as inactive in assay [1], in [2], in assay [7], in [3], in [8] and in assay [4]. Also, the compound was classed as inactive in assay [5] and in assay [6].

Turning to `CCOC(=O)CCN(SN(C)C(=O)Oc1cccc2c1OC(C)(C)C2)C(C)C`, the compound was called inactive in [1], in [9], in assay [3], in [4], in [5] and in assay [6].

As to `Nc1cccnc1`, the compound was called inactive in assay [1], in [2], in assay [7], in assay [3], in [8] and in assay [4]. Moreover, the compound was called inactive in [5] and in assay [6].

As for `CCOc1cc(C=O)ccc1O`, the outcome in assay [1], in [2], in assay [7], in assay [3], in [8] and in [4] was inactive. Also, the result in assay [5] and in [6] was inactive.

With `O=C(CCl)NCO`, the compound was classed as inactive in [1], in assay [9], in assay [8], in assay [4] and in assay [6].

Turning to `CC(=O)CN(CC(C)=O)N=O`, the compound was classed as inactive in assay [1], in [2], in [7] and in assay [8].

`CCC(C)(C#N)N=NC(C)(C#N)CC` (stereo unspecified): the compound was called inactive in assay [1], in assay [2], in [7], in [8], in [4] and in [5].

Consider `C=CC(=O)NC(C)(C)CC(C)=O`, for which the outcome in assay [1], in assay [9], in [3], in assay [8] and in [5] was inactive.

As for `C=CC(=O)OCC(COC(=O)C=C)(COC(=O)C=C)COC(=O)C=C`, the concentration at half-maximal activity (AC50) in [1] was 73.8 µM (active); in [7] it was 57.9 µM (active); in [8] it was 13.3 µM (active); in [5], 21.3 µM (active); in [6], 46.1 µM (active). Also, the result in assay [2], in assay [3] and in [4] was inactive.

For `Cl[C@H]1OCCO[C@@H]1Cl`, the compound was classed as inactive in assay [1], in [2], in assay [7], in [3], in [8] and in [4]. Also, in assay [6], the result was inactive.

Consider `CCCCCCCCCCCCCCC(Br)C(=O)O` (stereo unspecified), for which the result in assay [1], in [8] and in assay [6] was inactive. Further, the AC50 is 41.4 µM (active) in assay [7], 75.3 µM (active) in [3], 70.6 µM (active) in assay [4] and 70.3 µM (active) in assay [5].

Regarding `Cc1ccccc1OP(=O)(Oc1ccccc1C)Oc1ccccc1C`, the compound was classed as inactive in [1], in assay [3], in [8], in assay [4] and in assay [6].

Take `N#CCCC(Br)(C#N)CBr` (stereo unspecified): the outcome in [9], in assay [2], in assay [7], in assay [8] and in [6] was inactive. For the same compound, the AC50 in assay [3] was 70.8 µM (active).

With `COP(=S)(OC)Oc1cc(Cl)c(I)cc1Cl`, the compound was classed as inactive in assay [9], in assay [7], in assay [8], in assay [4] and in assay [5]. Also, the concentration at half-maximal activity (AC50) in assay [3] is 75.1 µM (active); in assay [6] it was 87.3 µM (active).

As to `O=C(NC(=O)c1c(F)cccc1F)Nc1cc(Cl)c(F)c(Cl)c1F`, the call in assay [9], in assay [7], in assay [3], in assay [8], in [4] and in [5] was inactive. In addition, the outcome in assay [6] was inactive.

With `O=S1(=O)OC(c2cc(Br)c(O)c(Br)c2)(c2cc(Br)c(O)c(Br)c2)c2ccccc21`, the call in [1], in assay [4], in [5] and in assay [6] was inactive. Further, the figures for the AC50 in [7] and in [8] were 8.86 µM (active) and 52.4 µM (active), respectively.

As to `CC(C)C(C)(N)C#N` (stereo unspecified), the call in assay [9], in assay [2], in [7], in assay [8], in assay [4] and in assay [6] was inactive.

Take `Cc1cc(C(C)(C)c2ccc(O)c(C)c2)ccc1O`: the compound was called inactive in [1], in assay [3], in [8], in assay [4] and in assay [5]. Also, in assay [6], the AC50 was 41.9 µM (active).

Consider `CCOC(=O)C(SP(=S)(OC)OC)c1ccccc1` (stereo unspecified), for which the call in assay [1], in assay [7], in [3], in assay [4], in assay [5] and in [6] was inactive.

For `Nc1ccc(Br)cc1`, the compound was called inactive in assay [9], in assay [2], in [7], in assay [3], in [8] and in assay [4]. Besides, the call in assay [5] and in assay [6] was inactive.

`O=C(Cl)OCCOCCOC(=O)Cl`: the compound was classed as inactive in assay [1], in [2], in [3], in [5] and in [6].

Take `O=C(NC(=O)c1c(F)cccc1F)Nc1cc(Cl)c(Oc2ncc(C(F)(F)F)cc2Cl)c(Cl)c1`: the compound was called inactive in assay [9], in [7], in assay [3] and in assay [5]. For the same compound, the figures for the AC50 in [8], in [4] and in assay [6] were 4.06 µM (active), 13.7 µM (active) and 15.6 µM (active), respectively.

In general, AC50 refers to the midpoint of the concentration-response curve, whichever way the signal moves.
